Compound activity: PubChem, National Center for Advancing Translational Sciences (NCATS)
Shown are actives, neighbours in structure and some others; about 6% of the full set was active somewhere.
BCR signal inh: blocks chronic active B-cell receptor signaling; ABC-DLBCL IkBa-CBG/CBR reporter, luminescence ratio, 4 h; 0.05% of 340,000 active; Potency, µM (highest dose often 46.1 µM), inactives show at the highest dose activity change, negative = inhibition, most hits filed as inhibitors; active = well fitted inhibition curve with a large enough effect in the signal ratio, with a control signal flat, not every such curve was filed as active; inconclusive = small, poorly fitted or top-dose-only effect, or effect the other way, or a change in a side signal; the % refers to the signal ratio;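 note: potency is the fitted concentration of half-maximal effect; plate controls were basal doxycycline-induced cells for no effect and cells given 10 µM MG132 for full effect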
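Doxycycline induced both beetle luciferases in TMD8 lymphoma cells; IKK-driven degradation limits the IkappaBalpha-fused green signal, while red luminescence normalises for cell number and nonspecific effects. Compounds tested up to 46 uM, 4 hrs.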
DRD3 antagonist: D3 dopamine receptor (human) antagonism. P35462. D3R cells, DiscoveRx beta-arrestin luminescence, antagonist mode; stronger effect = lower value. max response, negative = inhibition, %. 2.5% of 360,000 active. AID 652054; in the data active = max response below about -50%; inconclusive = no clear call, values can overlap the other calls; note: % is set by controls: 0 for no effect and ±100 for the full control effect
Target sequence (P35462 whole entry, looked up): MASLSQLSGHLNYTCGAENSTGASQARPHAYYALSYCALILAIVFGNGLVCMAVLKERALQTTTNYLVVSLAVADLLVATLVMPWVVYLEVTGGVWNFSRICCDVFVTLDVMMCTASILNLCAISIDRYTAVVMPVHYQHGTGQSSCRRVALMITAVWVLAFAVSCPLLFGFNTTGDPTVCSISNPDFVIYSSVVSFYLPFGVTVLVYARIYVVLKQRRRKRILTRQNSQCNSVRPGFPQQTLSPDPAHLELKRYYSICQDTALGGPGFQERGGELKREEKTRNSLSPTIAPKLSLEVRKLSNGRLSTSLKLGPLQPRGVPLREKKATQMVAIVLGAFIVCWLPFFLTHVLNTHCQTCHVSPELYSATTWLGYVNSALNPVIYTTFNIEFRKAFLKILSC
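Cells expressing the human receptor were seeded at 1500 cells/well, incubated overnight at 37 degrees C in 5% CO2, then exposed to library compounds with dopamine controls for 90 minutes at 37 degrees C before luminescent detection.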
D1 PAM: potentiators of human D1 dopamine receptor; P21728; HEK293 TREx D1 cells, calcium flux, dopamine EC20 potentiation; potentiation, % at 10 µM; 0.036% of 360,000 active; AID 504651; in the data active = potentiation above about 30%; note: 0% is about no effect
D1 antagonist: antagonists of human D1 dopamine receptor; 3.2% of 360,000 active; activity change, negative = inhibition, % at 10 µM; HEK293 TREx D1 cells, calcium flux, dopamine EC80; stronger effect = lower value; AID 504652; in the data active = activity change below about -30%; note: % is set by controls: 0 for no effect and ±100 for the full control effect
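Tetracycline-induced HEK293 T-REx cells with force-coupled D1 receptor were loaded with a no-wash calcium dye. Compound was added after a 10 s baseline and read kinetically for 180 s; EC80 dopamine was then added and calcium flux followed another 180 s.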
D1 agonist: agonists of human D1 dopamine receptor | activation, % at 2 µM | P21728 | HEK293 T-REx D1 cells, calcium flux, agonist mode | 1% of 360,000 active; in the data active = activation above about 30%; note: 0% is about no effect
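Inducible HEK293 T-REx D1 cells, force-coupled to calcium signalling, were plated at 4000 cells/well with tetracycline and held overnight at 30 C. After no-wash calcium dye loading, compound-evoked calcium rise over 180 s flagged agonists.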
D3 ag: activates the human D3 dopamine receptor | max activation, % | D3R DiscoveRx beta-arrestin cells, luminescence, 90 min | 0.58% of 410,000 active; in the data active = max activation above about 30%; note: 0% is about no effect
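Cells at 1500/well, incubated overnight, then treated with pinned compounds (dopamine as control) for 90 min at 37 degrees C. DiscoveRx reagent added for 30 - 60 minutes at room temperature; luminescence read.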
* = called active by the depositor; ? = inconclusive; nt = no result given; ! = a repeat was not active.

SMILES	BCR signal inh	DRD3 antagonist	D1 PAM	D1 antagonist	D1 agonist	D3 ag
COc1ccc(C(=O)Nc2ccccc2C(=O)Nc2cccc(C)n2)cc1	4%	-1	-4	-7	6	7
CC(=O)N1CCc2c(sc3c2c(=O)n(-c2cccc(Cl)c2)c(=O)n3Cc2ccc(F)cc2Cl)C1	-6%	nt	-3	15	3	1
CC(C)(C)C(=O)OCOC(=O)[C@@H]1N2C(=O)[C@@H](N=CN3CCCCCC3)[C@H]2SC1(C)C	4%	0	-4	-4	-1	32*!
C/C(=N\NC(=O)CN1CCN(S(=O)(=O)c2ccc(C)cc2)CC1)c1cccnc1	0%	-52*	-4	11	1	-17
CCc1nn(CC(=O)N2CCN(c3cccc(C(F)(F)F)c3)CC2)c(=O)c2cccn12	nt	nt	-5	-41*	24	-7
CC1(C(=O)NCc2ccccc2)CN(S(C)(=O)=O)CC(=O)N1CCCN1CCOCC1 (configuration not stated)	nt	21	nt	nt	nt	2
Cc1cc(C(=O)CSc2nc3ccc(Cl)cc3[nH]2)c(C)n1C	-2%	-6	-6	-7	2	33*
O=C(Nc1nc(-c2ccccc2)nc2ccccc12)c1ccc(F)cc1	0%	3	-7	-58*	2	1
CC1(C(=O)NCc2ccc3c(c2)OCO3)CCN1C(=O)C1(c2ccc(Cl)cc2)CC1 (configuration not stated)	nt	-15	nt	nt	nt	3
Cc1cccc(N2CCN(Cc3nc(-c4ccc(F)cc4F)oc3C)CC2)n1	?	-86*	-6	5	9	-16
Cc1cc(C(=O)CSc2n[nH]c(N)n2)c(C)n1-c1ccc(F)cc1	-1%	-26	-6	16	-3	-4
CCc1ccc(-c2cc(C)no2)cc1S(=O)(=O)Nc1ccc(C)cn1	-13%	-11	2	-45*!	0	-2
Cc1ccc(N=Nc2c(N)[nH]n3c(=O)cc(-c4ccccc4)nc23)cc1	?	-28	-16	-23	1	-8
O=C(C(=Cc1ccc(F)cc1)C(=O)c1ccccc1)c1ccccc1	nt	-62*	nt	nt	nt	-8
NNC(=O)c1ccccc1CO	nt	24	nt	nt	nt	34*
O=C(CN1C2=NCCCN2c2ccccc21)c1cccc(Br)c1	?	?	-8	1	38*	-9
CCN(c1ccc(OC)cc1)S(=O)(=O)c1nnc(NC(=O)c2ccccc2Cl)s1	14%	0	-7	-42*!	2	5
O=C(Nc1ccc(Cl)c(Cl)c1)Nc1ccon1	-16%	1	-3	-23	26	1
O=C1OC2(c3ccccc31)c1cc(Br)c(O)c(Br)c1Oc1c2cc(Br)c(O)c1Br	nt	nt	nt	nt	nt	1
Fc1ccc(C(CCCn2nnc(-c3cccnc3)n2)c2ccc(F)cc2)cc1	1%	28	-6	-30*	17	3
Cc1ccc(Cl)cc1N1CCN(C(=O)C2CCN(Cc3nc(-c4ccc(Cl)cc4)oc3C)CC2)CC1	nt	nt	-6	1	-2	-4
CCc1cc(Br)ccc1N1C(=O)C2CC=CCC2C1=O (configuration not stated)	7%	9	-9	-41*	8	0
Cc1cccc2c(=O)c(C(=O)NCCc3ccccc3)c[nH]c12	?	-24	-6	-6	0	-7
Cc1ccc(N2C(=O)CSC23C(=O)N(CC(=O)Nc2ccc(C(C)C)cc2)c2ccccc23)cc1C (configuration not stated)	nt	nt	-2	11	2	-4
Cc1cc(C)c(S(=O)(=O)Nc2nnc(CC(C)C)s2)c(C)c1	0%	7	-4	7	0	6
SMILES	BCR signal inh	DRD3 antagonist	D1 PAM	D1 antagonist	D1 agonist	D3 ag
C=C1C(=O)O[C@H]2[C@H]1CC/C(C)=C\CC[C@@]1(C)O[C@@H]21	nt	nt	nt	nt	nt	-10
Cc1ccccc1NC(=O)CCn1nc(-c2ccc(Cl)cc2)c2ccccc2c1=O	nt	nt	-2	0	4	1
CCC(=O)c1ccc2c(c1)N(CCCN1CCN(CCO)CC1)c1ccccc1S2	nt	nt	nt	nt	nt	-13
CS(=O)(=O)Nc1ccc(C(=O)NCCSC2CCCCC2)cc1	6%	-16	-1	1	0	-10
O=C(N/N=C/c1sc(=O)[nH]c1-[n+]1ccc2ccccc2c1)c1ccccc1[O-]	?	11	-2	-10	34*	22
CC(Sc1nc(N)cc(=O)[nH]1)C(=O)Nc1nc2c(s1)CCCC2 (configuration not stated)	2%	-3	-7	-41*	3	-2
O=C(NCCO)N1c2ccccc2Sc2ccccc21	-2%	5	-10	3	2	3
COc1ccc(CNC(=O)Cn2nc3c(cc2=O)CCCC3)cc1	nt	nt	-7	14	2	-1
NC(=O)c1c(NC(=O)CS(=O)(=O)c2ccc(Cl)cc2)sc2c1CCCC2	-5%	nt	-2	nt	0	-5
Cc1ccccc1NC(=O)c1c(C)oc2ccc(O)c(CN3CCCC3)c12	nt	nt	1	2	-2	7
CCCCOc1ccc(-c2nnn(CCC(=O)N3CCOCC3)n2)cc1	-1%	-96*	-4	-23	11	7
COc1ccc(/C=N/NC(=O)c2nc(-c3ccccc3)n(-c3ccccc3)n2)cc1	-1%	-5	4	7	1	-8
COc1ccc(-c2nc(CS(=O)CC(=O)NCCc3ccccc3)c(C)o2)cc1OC (configuration not stated)	nt	nt	-1	2	2	-5
Cc1ccc(-n2nc3c(=O)n(CCCC(=O)NCCc4ccccc4Cl)nc(C)c3c2C)cc1	nt	nt	-2	-26	4	-5
O=S(=O)(Nc1ccc2c(c1)nc1n2CCN(Cc2ccccc2)C1)c1ccccc1	?	?	1	-11	-4	0
CCOC(=O)c1sc(NS(=O)(=O)c2ccccc2Cl)nc1C	?	-70*	-5	nt	1	-7
CCN1CCN(C(=S)c2ccc(Cl)c(Cl)c2)CC1	?	-51*	-2	12	0	-5
O=C(Nc1ccc2ccccc2c1)C(c1ccccc1)n1c(=O)c(-c2cc3ccccc3[nH]2)nc2ccccc21 (configuration not stated)	nt	18	nt	nt	nt	7
CN(C)c1ccc(NC(=S)Nc2ccc3c(c2)c(=O)n(C)n3-c2ccc(C(C)(C)C)cc2)cc1	nt	-54*	nt	nt	nt	-17
COc1ccccc1CNC(=O)COC(=O)C1=COCCO1	2%	4	1	-66*	0	-1
